# Compound activity from PubChem.
# These entries were drawn from the full list.
# Beta cell apopt: blocks beta cell apoptosis. INS-1E cytokine-induced death, ATP luminescence, 48 h; percent of positive-control rescue, neutral wells zero. protection from apoptosis, % (concentration not given with the values). 300,000 tested, 0.8% active;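 active = Every replicate reaches about 75%, or at least half do and their mean reaches it too, limit read from the data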;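 note: higher means more ATP so stronger rescue from cytokine killing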
# Gli-Sufu antag: antagonists of Gli-Sufu signaling | Sufu-KO-LIGHT fibroblasts, Gli luciferase reporter luminescence | inhibition, % at 5 µM | AID 588413 | 340,000 tested, 0.74% active;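 active = inhibition above about 55%, limit read from the data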
# Jurkat NFkB inh: inhibitors of the PMA/ionomycin-induced NF-kB reporter in Jurkat cells | PMA/ionomycin-induced NF-kB luciferase reporter, luminescence | inhibition, % at 4 µM | 330,000 tested, 0.53% active; in the data active = inhibition above about 50%
# Mdm2-MdmX inh: human Mdm2/MdmX binding inhibition. O15151+Q00987. SaOS-2 split-luciferase Mdm2/MdmX complementation, luminescence. inhibition, % at 8 µM. 330,000 tested, 3% active;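 active = inhibition of at least 50% at 8 µM in the primary screen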
# 697 NFkB inh: inhibitors of the PMA/ionomycin-induced NF-kB reporter in 697 B cells; 697 B-cell NF-kB luciferase reporter, 16 h; inhibition, % at 4 µM; 330,000 tested, 0.33% active; in the data active = inhibition above about 35%
# Jurkat NFkB conf: lowers PMA/ionomycin-induced NF-kB signal in Jurkat cells. Jurkat NF-kB luciferase, 16 h. shares compounds with Jurkat NFkB inh. 2,700 tested, 27% active. AID 435020. inhibition, % at 4 µM;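 active = inhibition reaching about 45% at 4 µM in either replicate, limit read from the data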
# 697 NFkB conf: lowers PMA/ionomycin-induced NF-kB signal in 697 B cells | shares compounds with 697 NFkB inh | 697 B-cell NF-kB luciferase, 16 h | inhibition, % at 4 µM | 2,000 tested, 35% active | AID 449746; in the data active = inhibition mostly above about 28%, no sharp cut-off; inactive = mostly below about 22%
# Hits are given with their value; n = inactive; x = no result shown.
SMILES,Beta cell apopt,Gli-Sufu antag,Jurkat NFkB inh,Mdm2-MdmX inh,697 NFkB inh,Jurkat NFkB conf,697 NFkB conf
Fc1cccc(Nc2ncnc3sccc23)c1,n,n,n,n,n,x,x
S=C1NC2=C(CCC/C2=C\c2ccccc2)C(c2ccccc2)N1 (configuration not stated),n,n,n,n,n,x,x
O=C(/C=C/c1cccnc1)c1cc(F)ccc1O,n,n,n,n,n,x,x
CSc1ccc(NC(=O)Nc2cc(C)ccn2)cc1,n,n,n,n,n,n,n
CCN1C(C(=O)Nc2cc(C)on2)=C(O)c2ccccc2S1(=O)=O,n,n,n,n,n,x,x
CCOC(=O)CSC1=C(C#N)C(c2ccc(Cl)cc2)CC(=O)N1 (configuration not stated),n,n,n,n,n,x,x
c1ccc(-c2csc(Nc3ccc4c(c3)OCCO4)n2)cc1,n,n,n,n,n,n,n
O=C(c1cccs1)c1ccc(-c2cccs2)s1,n,n,n,n,n,n,n
Cc1ccc(NC(=O)Cc2ccsc2)cc1S(=O)(=O)N1CCOCC1,n,n,n,n,n,x,x
O=C(Nc1nc2ccc(S(=O)(=O)N3CCCCC3)cc2s1)C1CCCO1 (configuration not stated),n,n,n,n,n,x,x
N#Cc1cc2c(nc1SCC(=O)Nc1nccs1)CCCCC2,n,n,n,n,n,n,n
Cc1ccc(C)c(CN2C(=O)c3ccccc3S(=O)(=O)c3ccc(C(=O)N4CCN(C)CC4)cc32)c1,n,n,n,n,n,x,x
CC(=O)CSc1nc2cc3c(cc2cc1C#N)OCCO3,n,n,n,n,n,n,n
COc1cc(CNC(=O)CCn2nc(C)c3c(C)n(-c4ccccc4)nc3c2=O)cc(OC)c1OC,n,n,n,n,n,x,x
CCN(CC)c1ccc(C(=O)Nc2cccc(F)c2)cc1,n,n,n,n,n,n,n
O=C(c1ccc(N2C(=O)c3ccccc3C2=O)cc1)N1CCCCC1,n,n,n,n,n,x,x
CC(Cc1ccccc1)N1C(=O)c2cccc([N+](=O)[O-])c2C1=O (configuration not stated),n,n,n,n,n,x,x
CC1CN/C(=C\C(=O)c2ccc(Cl)cc2)C(=O)N1 (configuration not stated),n,n,n,n,n,n,n
COc1cc(CN(C(=O)c2cccs2)C2CCS(=O)(=O)C2)cc(OC)c1OC (configuration not stated),x,n,n,n,n,x,x
O=C(CCS(=O)(=O)c1ccccc1)Nc1ccc(-c2nc3ccccc3s2)cc1,n,n,n,n,n,n,n
COCCn1c(=N)c(C(=O)NCCc2ccc(OC)cc2)cc2c(=O)n3cccc(C)c3nc21,n,n,n,n,n,x,x
O=C(c1cc(-c2ccncc2)nc2ccc(Cl)cc12)N1CCN(C(=O)C2CCCO2)CC1 (configuration not stated),n,n,n,n,n,x,x
O=c1c2c3c(sc2nc2n1N=C(c1cccs1)CS2)CCCC3,n,n,n,n,n,n,n
c1ccc(-c2noc(-c3ccc4c(c3)OCO4)n2)cc1,n,n,n,n,n,n,n
COc1ccc2cc(CO)c3cc(OC)c(OC)cc3c2c1,n,n,n,n,n,x,x
SMILES,Beta cell apopt,Gli-Sufu antag,Jurkat NFkB inh,Mdm2-MdmX inh,697 NFkB inh,Jurkat NFkB conf,697 NFkB conf
CS(=O)(=O)NCCNc1ccc(C(F)(F)F)cc1[N+](=O)[O-],n,n,n,n,n,x,x
O=C(Nc1nc2c(s1)CCCC2)C1COc2ccccc2O1 (configuration not stated),n,n,n,n,n,n,n
COC(=O)CCn1nnc(-c2ccc(C(C)C)cc2)n1,n,57,64,n,69,61,78
O=c1[nH]c(=O)c2cc3ccccc3nc2[nH]1,x,n,x,x,x,x,x
Cc1cc(C)c(NC(=O)CNC(=O)COC(=O)Cc2cccs2)c(C)c1,n,n,n,n,n,x,x
COc1ccccc1NS(=O)(=O)c1ccc(C)c(C(=O)NC2CCN(Cc3ccccc3)CC2)c1,x,n,n,n,n,x,x
Cc1nn(C)cc1CN(C)Cc1ccc(OCC(O)CN2CCCCC2)cc1 (configuration not stated),n,n,n,n,n,x,x
COC(=O)c1ccc(NC(=O)CN2CCN(CC#N)CC2)cc1,x,n,n,n,n,x,x
N#CCC(=O)c1sccc1-n1cccc1,n,n,n,n,n,x,x
Cc1ccnc(NC(=O)Nc2ccc3c(c2)N(C)C(=O)CS3)c1,n,n,n,n,n,x,n
NC(=S)Nc1cccc2[nH]ccc12,n,n,n,n,n,x,x
CCN1C(Nc2ccccc2)=NC[C@@H]1Cc1ccccc1,n,n,n,n,n,x,x
O=[N+]([O-])c1ccc(-c2ccc(/C=N/c3c(-c4ccco4)nc4ccccn34)o2)cc1,n,n,n,n,n,x,x
O=c1oc(Nc2cccc(Cl)c2)nc2ccccc12,x,n,n,n,n,x,x
O=C(CN1CCN(c2ccccc2O)CC1)Nc1ccccc1C(=O)NCCc1ccccc1,n,n,n,n,n,x,x
COc1ccc2sc(-c3ccc(N(C)C)cc3)c(C#CC(C)(C)O)c2c1,n,n,n,n,n,x,x
O=C(O)c1cc(NC(=O)c2ccc3c(c2)C(=O)N(Cc2ccccc2)C3=O)cc(C(=O)O)c1,n,n,n,n,n,x,x
COc1cc(NC(=S)N2CCN(S(=O)(=O)c3ccc(C)cc3)CC2)cc(OC)c1,n,n,n,n,n,x,x
COc1cccc(NC(=O)Nc2cccc(C(=O)O)c2)c1,n,n,70,n,57,50,58
CN(C)S(=O)(=O)c1ccc(N2CCCC2)c(C(=O)NNC(=O)COc2ccccc2F)c1,n,n,n,n,n,x,x
COc1ccc2[nH]c(C(=O)Nc3cccc(C)n3)cc2c1,x,n,n,n,n,n,n
CCCC(=O)Nc1ccc(-c2nc3cc(C)c(C)cc3o2)cc1,n,n,n,n,n,n,n
O=C(CCN1C(=O)[C@@H]2Cc3ccccc3CN2C1=O)N[C@H](C(=O)O)c1ccccc1,n,n,n,n,n,x,x
Cc1ccc(NC(=O)c2csc(-c3ccccc3)c2C)cc1,x,n,x,x,x,x,x
COc1cc(C(CCN2CCOCC2)c2c(OC)cc(OC)c3c(-c4ccccc4)cc(=O)oc23)cc(OC)c1OC (configuration not stated),x,n,x,n,n,x,x
SMILES,Beta cell apopt,Gli-Sufu antag,Jurkat NFkB inh,Mdm2-MdmX inh,697 NFkB inh,Jurkat NFkB conf,697 NFkB conf
Cc1ccc(-c2csc(NC(=O)C3CCN(S(=O)(=O)c4cccs4)CC3)n2)cc1,n,n,63,n,62,73,67
COC(=O)C1=C(C)N=c2s/c(=C3\C(=O)Nc4ccccc43)c(=O)n2C1c1ccccc1 (configuration not stated),x,x,n,n,n,x,x
Cc1csc(CN(C)C(=O)c2cn(Cc3cccc4ccccc34)nn2)n1,n,n,n,n,n,x,x
COc1ccc2sc(NC(=O)c3ccco3)nc2c1,n,n,n,n,n,x,n
COc1ccccc1N1CCN(c2nc3ccccc3nc2C(C#N)C(=O)OC(C)C)CC1 (configuration not stated),n,n,n,n,n,x,x
COC(c1ccccc1)c1nnc(CCC(=O)N(C)Cc2cccc(-n3cccn3)c2)o1 (configuration not stated),n,n,n,n,n,x,x
Cc1occc1-c1nnc(-c2cc([N+](=O)[O-])cc([N+](=O)[O-])c2)o1,n,n,n,n,n,x,x
COc1ccc(CNc2nc3ccccc3s2)cc1OC,n,n,n,n,n,x,x
COc1ccc2cc(-c3ccccc3)ncc2c1,n,n,n,n,n,n,n
Cc1ccc2cc3cc(C(=O)N4CCCCC4C)oc3nc2c1 (configuration not stated),n,n,n,n,n,n,n
